Screening data deposited in PubChem BioAssay by National Center for Advancing Translational Sciences (NCATS).
Pf growth 96h – inhibits malaria parasite growth, 96 h. P. falciparum luciferase reporter growth, 96 h. Potency, µM (series often up to 28.7 µM), most hits filed as inhibitors. AID 504834. actives 6.9% (n = 320,000)
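96 h incubation, 37 C, 5% CO2, of luciferase-reporter P. falciparum-infected RBCs (2% hematocrit, 0.05% parasitemia final) with test compounds; endpoint luminescence.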
Pf growth 48h – inhibits P. falciparum growth in the first generation, 48 h; Potency, µM (doses to about 28.7 µM), hits mostly inhibitors; P. falciparum luciferase growth in erythrocytes, 48 h; actives 5.9% (n = 310,000)
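Luciferase-expressing P. falciparum in infected erythrocytes (2% hematocrit, 0.1% parasitemia final) in RPMI 1640/0.5% Albumax were exposed to compound for 48 hours at 37 C, 5% CO2; growth read as luminescence.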
Sm TGR inh – inhibitors of Schistosoma mansoni thioredoxin glutathione reductase; actives 3% (n = 360,000); Q962Y6; Potency, µM (doses to about 114 µM), usual class: inhibitors; purified TGR, DTNB reduction, TNB absorbance 405 nm; also: nearly all actives have a fitted effect of over 60% in size
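TGR 20 nM + NADPH 100 uM (dispensed conc.), cpd preinc 15 min RT; start with NADPH (500 uM addition) then DTNB (15 mM addition). Kinetic TNB absorbance, 405 nm filter. Four-parameter Hill fit across titration.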
SARS PLpro yeast – SARS-CoV PLP inhibition in yeast; actives 0.19% (n = 330,000); S. cerevisiae expressing SARS-CoV PLpro, growth rescue; AID 485353; Potency, µM (highest dose often 32.9 µM), usual class: activators; calls by dose curve; also: nearly all actives have a fitted effect of over 55% in size
A number is an active result; 0 = inactive; ? = inconclusive; - = no result shown. Shown are actives, neighbours in structure and some others; about 12% of the full set was active somewhere. Unless noted, calls follow the shape of the dose curve; as a rule, active = well fitted curve in the direction sought with a large enough effect; inconclusive = small, poorly fitted or top-dose-only effect, or another doubt; inactive = no such curve, though single readings can be large; an effect the other way counts as inactive or inconclusive.

SMILES | Pf growth 96h | Pf growth 48h | Sm TGR inh | SARS PLpro yeast
COc1cccc(NC(=O)C(=O)c2cn(CC(=O)N3CCCC3)c3ccccc23)c1 | 10.4µM | 0 | 0 | 0
CCCCN(CC)CCCNC(=O)c1sc2nc(C)cc(C)c2c1-n1cccc1 | - | - | 0 | -
O=C(CSc1cccc[n+]1[O-])N1CCCCCC1 | 0 | 0 | 0 | 0
[O-][n+]1ccccc1SSc1cccc[n+]1[O-] | 0.48µM | 0.85µM | - | -
CCC(C)(C)NC(=O)Cn1c(=O)ccc2cc(S(=O)(=O)N3CCC(C)CC3)ccc21 | - | - | 0 | -
COc1cc2[nH]c(C(=O)N3CCC(Cc4ccccc4)CC3)cc2c(OC)c1OC | 3.7µM | 3.3µM | 0 | 0
CCc1cc2c(cc3c(=O)n(CC(=O)NCCCN4CCCCCC4)nc(CC)n32)s1 | ? | 0 | ? | 0
CCCc1cc2c(=O)c(-c3ccccn3)c(C)oc2cc1O | 9.28µM | ? | 0 | 0
O=[N+]([O-])c1ccc(CSc2ccc(S(=O)(=O)N3CCCCCC3)cn2)cc1 | ? | ? | 0 | 0
CCOC(=O)Cc1nnc(Nc2cc(C)ccc2C)c2ccccc12 | 0 | 0 | - | 0
CC[C@@H]1CC=C[C@H]2[C@H]1C(=O)N(Cc1ccccc1)[C@H]2c1ccc2ccccc2c1 | ? | 13µM | 0 | 0
O=C(CNC(=O)c1ccccc1)OCc1ccc([N+](=O)[O-])cc1 | 0 | 0 | 0 | ?
CNS(=O)(=O)c1ccc(N=Cc2c(O)n(-c3ccccc3)c(=O)[nH]c2=O)cc1 | 0 | 0 | 0 | 0
Cc1nc2nc(NC(=O)c3ccc(Cl)cc3)[nH]n2c(=O)c1Cc1ccccc1 | - | - | 0 | -
C/C=C(\C)C(=O)N[C@@H](C)CN1C2=NC[C@H](C(C)C)N2C[C@H]1Cc1ccc(OC)cc1 | 0 | ? | 5.6µM | 0
O=S(=O)(c1ccccc1)c1nc(-c2ccco2)oc1NCc1ccco1 | - | ? | 35µM | 0
COc1ccc(/C=N/OCC(=O)NC(c2ccccc2)c2ccccc2)cc1OC | 8.28µM | 9.28µM | 0 | 0
C#Cc1cccc(Nc2ncnc3cc(OCCOC)c(OCCOC)cc23)c1 | 6.01µM | 13.5µM | - | -
Clc1cccc(-c2cc3nc4c(c(N5CCN(c6cnccn6)CC5)n3n2)CCCC4)c1 | 0 | 2.1µM | 0 | 0
O=S(=O)(c1cc(Br)c(Br)s1)N1CCN(c2ccccc2)CC1 | - | - | 0 | -
O=C(Nc1ccccc1)/C(=C/c1ccc(F)cc1)NC(=O)c1ccco1 | 0 | 0 | 0 | 0
CCC(C)NCC(O)(c1ccc(Cl)cc1)c1ccc(Cl)cc1 (stereo unspecified) | 2.94µM | ? | 0 | 0
CCc1cc2c(=O)c(-c3nc4ccccc4[nH]3)coc2c(CN2CCCCC2C)c1O (stereo unspecified) | 0.738µM | 1.47µM | 0 | 0
COCCCn1c(SCC(=O)n2c(C)c(C)c3ccccc32)nnc1-c1ccoc1C | 0 | 0 | 45µM | 0
COc1ccc(CCNC(=O)C/C(C)=N/NC(=O)c2ccc(N)cc2)cc1OC | ? | 0 | 0 | 0
SMILES | Pf growth 96h | Pf growth 48h | Sm TGR inh | SARS PLpro yeast
O=C1CC(/C=C/c2ccccc2)(C(=O)NC2CCCC2)N1c1ccc(S(=O)(=O)N2CCCC2)cc1 (stereo unspecified) | 0 | 0 | 0 | 0
COc1cc(OC)c2c(-c3ccccc3)cc(=O)oc2c1C(CCN1CCOCC1)c1ccc2c(c1)OCO2 (stereo unspecified) | - | - | - | 0
O=C(C[n+]1cc(-c2ccc(Cl)cc2)n2c1CCC2)Nc1nc(-c2ccc(F)cc2)cs1 | ? | 0 | 0 | 0
O=C(CC(=O)Nc1ccccn1)Nc1ccccn1 | 9.3µM | 0 | 0 | 0
Cc1ccccc1C(=O)N1CCN(C(c2ccccc2)c2ccccc2)CC1 | 5.9µM | 10µM | 0 | 0
CCSc1ccc([C@@H]2[C@H]3C(=O)N(C)C(=O)[C@H]3[C@]3(C(=O)OC)CCCCN23)cc1 | ? | 12µM | ? | 0
N=c1c(C(=O)NCC2CCCO2)cc2c(=O)n3ccccc3nc2n1Cc1ccco1 (stereo unspecified) | 0 | 0 | 0 | 0
Nc1nc2c(s1)CCc1c-2cnn1-c1ccccc1 | 0 | 0 | 2.8µM | 0
CCN(CC)c1ccc(NC(=O)C2CCN(S(=O)(=O)c3cnc[nH]3)CC2)c(C)c1 | - | - | 0 | -
CN(C)c1ccc(CNC(=O)C2CCN(Cc3cc4ccccc4n3Cc3ccccc3)CC2)cc1 | - | - | 0 | -
O=C(Nc1ccc(SC(F)F)cc1)c1ccc(F)cc1 | 0 | 0 | 0 | 0
COc1ccccc1CC(=O)Nc1ccc2nc(Nc3cccc(Cl)c3)cc(C)c2c1 | - | - | 0 | -
CC(=O)c1ccc(NC(=O)c2nc(-c3ccccc3)n(-c3ccc(C)cc3)n2)cc1 | - | - | 0 | -
COCCn1c(SCc2ccccc2F)nc2c([nH]c3ccccc32)c1=O | - | - | 0 | -
CC(C)(C)OC(=O)C1C(=O)CC(C)(O)C(C(=O)OC(C)(C)C)C1c1cccnc1 (stereo unspecified) | ? | - | 0 | 0
Cc1ccc(N2C(=O)[C@@H]3C(c4cccnc4)=NO[C@@H]3C2=O)cc1 | 0 | 0 | 7.9µM | 0
Cc1ccc(-n2nc3c(N4CCCC(C(=O)NCc5ccc(Cl)cc5)C4)nnc(C)c3c2C)cc1 (stereo unspecified) | - | - | 0 | -
O=C(CN1C(=O)COc2ccccc21)N1CCCC1 | 0 | ? | 0 | 0
Cc1cc(C)cc(NC(=O)CSc2nccn2C2CCCC2)c1 | - | - | 0 | -
O=C(O)Cc1sc(N/N=C\c2ccccc2)nc1-c1ccccc1 | ? | 0 | 2.24µM | 0
CCCS(=O)(=O)n1nc(-c2ccc(OC)cc2)cc1N | 10.4µM | - | 0 | 0
COc1ccc2c3n(nc2c1)CCN=C3c1cc(Cl)c(N)c(Cl)c1 | ? | 13µM | 0 | 0
O=C(Nc1ccc2oc(-c3cccnc3)nc2c1)c1cccnc1 | ? | 0 | 0 | 0
CCOc1ccc(S(=O)(=O)N2CCC(C(=O)NCCc3ccc(S(N)(=O)=O)cc3)CC2)cc1 | ? | 0 | 0 | 0
COc1ccccc1CNC(=O)CS(=O)(=O)Cc1ccccc1 | 2.6µM | 0 | 0 | 0
SMILES | Pf growth 96h | Pf growth 48h | Sm TGR inh | SARS PLpro yeast
Nc1c(S(=O)(=O)c2ccccc2)c2nc3ccccc3nc2n1/N=C/c1ccco1 | ? | ? | ? | 0
Cc1ccc(-c2csc3ncnc(NCCN4CCOCC4)c23)cc1 | 10µM | 13µM | 0 | 0
O=C(c1cccs1)N1CCCC(c2nc3c(nnn3Cc3c(Cl)cccc3Cl)c(=O)[nH]2)C1 (stereo unspecified) | ? | 13µM | 0 | 0
Cc1sc(NC(=O)CN(C)C2CCCCC2)nc1-c1ccc2c(c1)CCN2S(=O)(=O)c1ccccc1 | 2.9µM | - | 0 | 0
Cc1ccc(C)c(SCC(=O)Nc2cccnc2Cl)c1 | ? | 10.4µM | 0 | 0
COc1ccccc1Cn1nnc2c(=O)[nH]c(C3CCN(C(=O)c4ccc(C)cc4)CC3)nc21 | 0 | ? | 0 | 0
